Source: PubChem BioAssay (National Center for Advancing Translational Sciences (NCATS))
This is a sample that favours compounds with a hit; in the whole collection about 20% have one here.
Shiga toxin inh – A qHTS for Small Molecule Inhibitors of Shiga Toxin. Vero cells, Shiga toxin protein synthesis inhibition reporter. inhibition, % at 38.7 µM. 9.2% of 290,000 active. AID 2315, 2010; in the data active = inhibition mostly above about 28%, no sharp cut-off; inactive = mostly below about 43%
Pf growth 96h – Primary qHTS for delayed death inhibitors of the malarial parasite plastid, 96 hour incubation | Potency, µM (highest dose often 28.7 µM), most hits filed as inhibitors | 6.9% of 320,000 active | P. falciparum luciferase reporter growth, 96 h
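Cell-based qHTS: luciferase-tagged P. falciparum in erythrocytes (2% hematocrit, 0.05% parasitemia final) incubated with compounds for 96 hours, 37 C, 5% CO2; luciferase detection reagent then added and luminescence measured.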
CHX counter – Cycloheximide Counterscreen for Small Molecule Inhibitors of Shiga Toxin; cell reporter, cycloheximide protein synthesis inhibition counterscreen; max response, %; 12% of 300,000 active; in the data active = max response mostly above about 13%, no sharp cut-off; inactive = mostly below about 14%; note: read at 38.3 µM for the half of the compounds with a filed dose
Pf growth 48h – Primary qHTS for delayed death inhibitors of the malarial parasite plastid, 48 hour incubation; Potency, µM (top dose mostly 28.7 µM), usual class: inhibitors; AID 504832, 2011; P. falciparum luciferase growth in erythrocytes, 48 h; 5.9% of 310,000 active
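Here the parasites carry a stable luciferase gene and grow inside erythrocytes in Albumax-based RPMI medium with compound for one erythrocytic cycle. Activity is scored as loss of luminescent signal.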
HCMV antiviral – qHTS Assay for inhibitors of the human cytomegalovirus (HCMV); HFF cells, HCMV-luciferase reporter, 72 h; stronger effect = lower value; activity change, negative = inhibition, % at 57.5 µM; 4.5% of 410,000 active; in the data active = activity change below about -60%; inconclusive = no clear call, values can overlap the other calls; inactive = above about -39%
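Inhibition of viral replication was scored as loss of reporter luminescence in HFFs infected with HCMV-luciferase (MOI 1 PFU/cell) for 72 h; compounds tested at 2 doses, normalized to buffer and Salinomycin controls.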
Each line names hits and unclear results; the compound was inactive in the other large screens. Unless noted, calls come from the whole dose curve; as a rule, active = well fitted inhibition curve with a large enough effect; inconclusive = small, poorly fitted or top-dose-only effect, or another doubt; inactive = no such curve, though single readings can be large or run the other way.

Cc1ccc(C)c2[nH]c(=O)c(CN(CCN3CCCC3)C(=O)Nc3ccc(F)cc3)cc12	Pf growth 96h inconclusive, Pf growth 48h 4.1µM
Cc1cccc(NC(=O)Nc2ccc3c(c2)N(C)C(=O)CS3)n1	Pf growth 96h 10µM (no result: Pf growth 48h)
CCOc1ccc(-c2csc3ncnc(Nc4cccc(O)c4)c23)cc1	none (no result: Shiga toxin inh, Pf growth 96h, CHX counter, Pf growth 48h)
CCC(C)N(C(=O)COC(=O)Cc1n[nH]c(=O)c2ccccc12)C1CCS(=O)(=O)C1 (centres undefined)	none
O=C1NC(c2cn(-c3ccccc3)nc2-c2cccs2)C(C(=O)c2cccnc2)C(O)(C(F)(F)F)N1 (centres undefined)	Pf growth 96h 13µM (no result: Pf growth 48h)
COc1cc(-c2nccc3[nH]nc(-c4ccccc4)c23)cc(OC)c1OC	none (no result: Shiga toxin inh, Pf growth 96h, CHX counter, Pf growth 48h)
O=C(Nc1ccc(O)cc1)c1ccc(NC(=O)c2cccs2)cc1	Shiga toxin inh 87, CHX counter 38
OCC[n+]1c2ccccc2nc2ccc(N3CCOCC3)cc21	Pf growth 96h 0.262µM, Pf growth 48h 0.329µM
Cc1cc(C)nc(NC(=S)Nc2ccccc2)n1	none
Cc1nn(Cc2ccc(Cl)cc2Cl)c(C)c1NC(=O)c1nn(C)cc1Cl	Pf growth 96h inconclusive
CC(=O)Oc1ccc(C(=O)Nc2ccc(C3(C#N)CCCC3)cc2)cc1	Pf growth 96h inconclusive, CHX counter 12.1
O=C1COc2ccc(-c3cc(-c4ccccc4)c4c(n3)-c3ccccc3OC4)cc2N1	none (no result: Shiga toxin inh, Pf growth 96h, CHX counter, Pf growth 48h)
Cc1nc(Cl)c(C(=O)NCc2ccccc2)c(C)c1[N+](=O)[O-]	HCMV antiviral inconclusive
Cc1ccc(C(=O)c2c3ccc(C(F)(F)F)cc3nn2CCC(N)=O)cc1	Pf growth 96h inconclusive, Pf growth 48h inconclusive (no result: Shiga toxin inh, CHX counter)
CCC(CC)C(=O)Nc1cccc(-c2nc3ccccc3s2)c1	none (no result: Shiga toxin inh, Pf growth 96h, CHX counter, Pf growth 48h)
CC(=O)Nc1ccc2nc(NC(=O)c3ccc([N+](=O)[O-])o3)sc2c1	Pf growth 96h inconclusive, Pf growth 48h inconclusive, HCMV antiviral -102
CCCn1c(N)c(C(=O)CN(C)CC(=O)Nc2ccccc2CC)c(=O)[nH]c1=O	HCMV antiviral -103 (no result: Shiga toxin inh, CHX counter)
CCC(NC(=O)NC1CCCCC1)c1ccccc1 (centres undefined)	none
Cc1cc(C)n2nc(C(=O)NCC(=O)Nc3ccc(F)c(F)c3)nc2n1	none (no result: Shiga toxin inh, CHX counter)
Cc1c(CN2CCC(CO)(CCOc3ccccc3)CC2)c(=O)n(-c2ccccc2)n1C	Pf growth 96h inconclusive
O=C(Cc1c(Cl)cccc1Cl)OCC(=O)N1CCc2ccccc2C1	Pf growth 96h inconclusive, HCMV antiviral -101.3
Cc1ccc2nc(-c3ccc(NC(=O)COC(=O)c4cncc(Br)c4)cc3)sc2c1	Shiga toxin inh 64.3, CHX counter 38.7
COc1cc(NC(=O)c2cccc(Cl)c2)ccc1NC(=O)c1cccs1	CHX counter 16
COc1ccc(N2CCN(C(=O)COC(=O)CC(NC(N)=O)c3ccc(Cl)cc3)CC2)cc1 (centres undefined)	HCMV antiviral -62 (no result: Shiga toxin inh, Pf growth 96h, CHX counter, Pf growth 48h)
COc1ccc(C(=O)CSc2nc(C)cc(=O)[nH]2)cc1	Pf growth 96h inconclusive
C[C@H]1CN=C(N(C)C)N1CCc1ccccc1	HCMV antiviral -67 (no result: Shiga toxin inh, CHX counter)
CCCC1CCC(C(=O)Nn2cnc3ccccc3c2=O)CC1 (centres undefined)	Pf growth 96h 2.1µM
COc1cccc(/C=N/NC(=O)CNC(=O)CCc2ccccc2)c1O	Shiga toxin inh 66.4, CHX counter 29.9, Pf growth 48h inconclusive
COC(=O)C1[C@H]2[C@@H]3[C@H](c4ccc(C)o4)Nc4ccc(Cl)cc4[C@@H]3N(C(=O)OC(C)(C)C)[C@@H]12 (some centres undefined)	none (no result: Shiga toxin inh, Pf growth 96h, CHX counter, Pf growth 48h)
COC(=O)c1ccccc1NC(=O)COC(=O)c1ccco1	none
COc1ccc(NC(=O)CSc2nc(NS(=O)(=O)c3ccccc3)cc(=O)[nH]2)cc1	Pf growth 48h inconclusive
O=C(Nc1nc2ccc([N+](=O)[O-])cc2s1)c1c(F)cccc1F	Pf growth 96h inconclusive, HCMV antiviral inconclusive
CCCc1nn2c(=O)cc(COC(=O)c3ccc(NC(=O)CCc4ccccc4)cc3)nc2s1	none (no result: Shiga toxin inh, Pf growth 96h, CHX counter, Pf growth 48h)
COc1cc(C2C(C#N)=C(N)OC3=C2C(=O)CC(C)(C)C3)cc2c1OCO2 (centres undefined)	none (no result: Shiga toxin inh, Pf growth 96h, CHX counter, Pf growth 48h)
COc1ccc(C(=O)Nc2ccc(OC)c(OC)c2)cc1	Shiga toxin inh 63, CHX counter 33
CC(=O)Nc1cccc(NC(=O)C2CCCO2)c1 (centres undefined)	none (no result: Shiga toxin inh, Pf growth 96h, CHX counter, Pf growth 48h)
O=C(COc1ccc2ccccc2c1)NC1CC1	Shiga toxin inh 70, CHX counter 43 (no result: Pf growth 48h)
CCCCCn1c(Sc2nc3ccccc3s2)nc2c1c(=O)[nH]c(=O)n2C	Pf growth 48h inconclusive
Cc1nc2c(C(=O)N3CCOCC3)cnn2c(C)c1Cc1cccc(Cl)c1	Pf growth 96h 7.4µM, Pf growth 48h inconclusive
Cc1ccc(OCCNC(=O)c2ccco2)cc1C	Shiga toxin inh 74, Pf growth 96h inconclusive, CHX counter 17
Cc1oc(CSCC2CCCO2)cc1C(=O)O (centres undefined)	none (no result: Pf growth 96h)
Oc1cc2c(cc1CN1CCN(c3ccc(F)cc3)CC1)OCO2	Pf growth 48h inconclusive
O=C(c1cccc(S(=O)(=O)N2CCCCCC2)c1)N1CCN(c2ccccc2F)CC1	Pf growth 48h 12µM
O=C(Nc1cccc(S(=O)(=O)NCc2ccco2)c1)c1cc(-c2ccccc2)nc2ccccc12	Pf growth 96h inconclusive, CHX counter 36
CCCCC(=O)Nc1nc(-c2ccc(S(=O)(=O)N3CCOCC3)cc2)cs1	Pf growth 96h inconclusive, Pf growth 48h inconclusive, HCMV antiviral -90
CS(=O)(=O)N1CCN(c2ccc(NC(=O)c3ccccc3)cc2)CC1	Shiga toxin inh 82, CHX counter 37
COCC(=O)Nc1nc(-c2ccc(-c3ccccc3)cc2)cs1	Shiga toxin inh 80.9, CHX counter 64.7
C#CCCOC(=O)N1C2=NC(C(=O)OC)=C(C(=O)OC)[C@@H]3N(C)c4ccccc4[C@]23C[C@H]1C(=O)OC	Pf growth 96h inconclusive, Pf growth 48h inconclusive
CC(C)COc1cccc(C(=O)NC2(C)CCS(=O)(=O)C2)c1 (centres undefined)	none
C[C@@H]1CN([C@@H](C)CO)S(=O)(=O)c2ccc(/C=C/c3ccccc3)cc2O[C@@H]1CN(C)Cc1ccc(C(=O)O)cc1	none (no result: Shiga toxin inh, Pf growth 96h, CHX counter, Pf growth 48h)
O=C(NNc1ccc([N+](=O)[O-])cc1)Nc1ccccc1	Pf growth 96h inconclusive
O=C(COc1ccccc1F)Nc1ccc2oc(-c3cccc(Cl)c3)nc2c1	none (no result: Shiga toxin inh, Pf growth 96h, CHX counter, Pf growth 48h)
CCc1cc(C(=O)O)c(NC(=O)/C=C/c2ccc(OC)cc2)s1	CHX counter 31.6
Nc1c(-c2ccc(Cl)cc2)nnn1-c1ccccc1	Shiga toxin inh 98, CHX counter 45
Cc1ccc(N2CN(CCc3ccccc3)CNC2=S)cc1	Pf growth 96h inconclusive, Pf growth 48h 9.3µM
COc1ccccc1/C=C\C(=O)NCC(=O)N/N=C/c1cccc(OC)c1O	none
O=C(COC(=O)c1ccc(Br)cc1)NCCc1ccccc1	none
